Screening data as filed in PubChem BioAssay.
Sampled rows, rich in hits. Any-hit rate of the full collection: about 1.9%.
SSB-PriA inh: K. pneumoniae PriA-SSBct interaction inhibition; AlphaScreen SSBct-PriA binding, biotinylated peptide; inhibition, % at 33 µM; 430,000 tested, 0.6% active; AID 1272365; in the data active means inhibition mostly above about 37%, no sharp cut-off; inactive means mostly below about 20%;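 further: plate controls were negative control peptide for no effect and reference peptide for full effect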
PrPC TRFRET: reduces human prion protein on the cell surface. P04156. 370,000 tested, 0.43% active. cell surface PrPC, TR-FRET read-out. inhibition, % at 13.8 µM; in the data active means inhibition above about 24%; further: 0% = median of the test wells and 100% = reference compound wells
PrP 5UTR inh: inhibition of PrP 5' UTR reporter expression | cell-based PrP 5' UTR mRNA reporter, plate reader | 340,000 tested, 0.35% active | inhibition, % (no concentration beside the values); in the data active means inhibition above about 52%; further: 0 = median of the neutral control wells
BJeLR viability: kills HRASV12-expressing BJeLR cells. BJeLR (HRASV12) viability, CellTiter-Glo ATP luminescence, 48 h. inhibition, % (no concentration beside the values). 300,000 tested, 0.17% active. AID 1554; in the data active means inhibition above about 50%; inconclusive means no clear call, values can overlap the other calls
RecA splice inh: blocks M. tuberculosis RecA intein splicing; P9WHJ3; cell-free RecA intein splicing, fluorescence; inhibition, % (concentration not given with the values); 290,000 tested, 0.75% active; in the data active means inhibition above about 30%; inconclusive means no clear call, values can overlap the other calls;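 further: 0% = vehicle wells and 100% = reference inhibitor control wells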
Target sequence (P9WHJ3 whole entry, looked up, canonical isoform): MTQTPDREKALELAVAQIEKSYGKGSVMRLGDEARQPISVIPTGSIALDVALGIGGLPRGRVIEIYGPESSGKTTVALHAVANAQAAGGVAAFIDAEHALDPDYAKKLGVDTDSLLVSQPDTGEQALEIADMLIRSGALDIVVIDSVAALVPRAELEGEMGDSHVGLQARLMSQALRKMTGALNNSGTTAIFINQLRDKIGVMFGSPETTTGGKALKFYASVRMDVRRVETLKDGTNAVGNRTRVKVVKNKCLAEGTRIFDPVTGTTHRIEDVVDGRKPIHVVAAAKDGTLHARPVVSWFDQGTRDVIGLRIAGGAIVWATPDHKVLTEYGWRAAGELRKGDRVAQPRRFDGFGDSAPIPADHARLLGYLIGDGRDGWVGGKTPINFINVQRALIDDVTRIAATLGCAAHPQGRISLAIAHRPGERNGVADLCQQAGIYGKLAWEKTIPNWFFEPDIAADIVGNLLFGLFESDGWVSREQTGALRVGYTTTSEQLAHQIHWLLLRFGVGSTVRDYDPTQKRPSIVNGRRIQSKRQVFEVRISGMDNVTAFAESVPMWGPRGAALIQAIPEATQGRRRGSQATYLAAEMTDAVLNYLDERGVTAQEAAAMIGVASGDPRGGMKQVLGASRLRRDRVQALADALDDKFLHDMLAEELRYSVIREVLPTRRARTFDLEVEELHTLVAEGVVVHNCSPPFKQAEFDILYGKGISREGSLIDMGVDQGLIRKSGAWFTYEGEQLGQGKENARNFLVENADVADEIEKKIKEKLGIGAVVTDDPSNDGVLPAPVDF
PfHsp40 rescue: restores yeast growth despite PfHsp40 toxicity; growth rescue, % at 12.5 µM; S. cerevisiae expressing PfHsp40, growth rescue, ATP luminescence; AID 504582; 340,000 tested, 0.68% active; in the data active means growth rescue above about 28%, passing the limit was not always enough; inconclusive means no clear call, values can overlap the other calls;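 further: yeast W303a lacking pdr1 and pdr3 grown in galactose medium; growth measured after three days at 30 °C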
Numbers without * were called inactive; i = inactive; ? = inconclusive; nt = no result shown.

SMILES	SSB-PriA inh	PrPC TRFRET	PrP 5UTR inh	BJeLR viability	RecA splice inh	PfHsp40 rescue
C/C(=N\Nc1nc2ccccc2nc1C)c1ccccc1O	nt	2.6	-14.2	-0.4	-0.5	2.3
CC(=NNC(=O)c1ccc(F)cc1)c1ccc(N2CCOCC2)cc1	1.1	nt	nt	nt	nt	nt
Cc1cc(C)n(C2CC(=O)N(c3ccccc3)C2=O)n1 (stereo not drawn)	-4.3	-3.3	-16.4	-5.3	4.5	0.4
Cc1ccc(OCc2nc(-c3ccccn3)no2)cc1	-6.8	2.6	-79.3	0.8	0.2	1.1
N#CC1=C2N=C(N)c3c(sc4c3CCCCC4)N2C2=C(C(=O)CCC2)C1c1ccccc1 (stereo not drawn)	44.0*	2.9	-0.8	0.7	2.0	2.1
CC(=O)/C(C#N)=C1\NC(=O)C(Cc2ccccc2Cl)S1 (stereo not drawn)	6.9	7.9	2.5	21.1	-0.1	39.3*
COc1cc2nc(N(CCCN(C)C)C(=O)c3ccc(S(=O)(=O)N4CCc5ccccc5C4)cc3)sc2cc1OC	18.1	-9.1	-26.6	-3.7	-1.7	-0.7
CCOc1ccc(-c2cn3c(CC(=O)NCc4ccc(F)cc4)csc3n2)cc1	8.0	nt	nt	nt	nt	nt
CC1Cc2ccccc2N1C(=O)c1ccc(N2CCCC2)c([N+](=O)[O-])c1 (stereo not drawn)	45.5*	-9.4	-4.1	4.5	11.5	3.7
CCCCCCCCOC(=O)CCn1[nH]c(=O)c2ccccc2c1=O	-0.6	8.9	5.7	-1.8	1.2	199.6*
CN(C)S(=O)(=O)Oc1cccc(C(=O)Nc2ccc(Cl)c(Cl)c2)c1	-33.8	22.8	-110.2	6.2	nt	233.3*
Nc1cccc2c(O)cc(S(=O)(=O)O)cc12	21.5	nt	10.3	nt	nt	21.4
Cn1cc(C(c2ccccn2)c2cn(C)c3ccccc23)c2ccccc21	50.0*	10.8	-13.2	22.0	0.4	1.8
O=C(Nc1ccc(OC(F)(F)F)cc1)Nc1c[nH]c2ccccc12	17.0	nt	nt	nt	nt	nt
c1ccc(-c2nc(NC3CCCC3)c3ccccc3n2)nc1	120.0*	nt	nt	nt	nt	nt
CS(=O)(=O)c1ccc(CC(=O)Nc2nnc(Cc3ccc4c(c3)OCCO4)o2)cc1	47.0*	nt	nt	nt	nt	nt
Oc1ccc(CN2CCN(Cc3ccccc3)CC2)c2cccnc12	103.3*	-0.4	-1.1	-15.8	-21.8	4.8
O=C(Nc1nc2c(s1)CSc1ccccc1-2)c1ccc(S(=O)(=O)N2CCc3ccccc3C2)cc1	-9.0	nt	nt	nt	nt	nt
O=C(O)CCC(=O)c1ccc2sc3ccccc3c2c1	-5.7	5.5	24.0	nt	nt	121.6*
C/C(=C\C(=S)Nc1ccccc1)Nc1cccc2ccccc12	19.9	4.5	-11.6	-16.5	5.8	-2.2
O=C1CSC(=S)N1N=Cc1ccc(O)c(O)c1O	99.8*	nt	nt	nt	nt	nt
O=C(NC1CCCC1)C(c1ccncc1)N(Cc1ccco1)C(=O)c1ccc(-c2ccccc2)[nH]1 (stereo not drawn)	-6.0	12.6	-36.0	-2.1	10.2	1.2
COc1cc(NS(=O)(=O)c2ccc(NC(=S)NC(=O)c3sc4ccccc4c3Cl)cc2)nc(OC)n1	16.5	9.0	-9.5	4.8	10.4	-0.6
COc1ccccc1NC(=O)c1sc(=S)n(-c2cc(C)ccc2C)c1N	48.0*	nt	nt	nt	nt	nt
CCn1c(CNc2ccc(Cl)cc2)nnc1SCc1ccc(Cl)cc1	14.1	15.7	-19.8	4.3	6.1	165.5*
SMILES	SSB-PriA inh	PrPC TRFRET	PrP 5UTR inh	BJeLR viability	RecA splice inh	PfHsp40 rescue
CSC1=Nc2cccnc2Nc2ccccc21	25.0	nt	nt	nt	nt	nt
Cn1cccc1-c1noc(CNC(=O)C2c3ccccc3Oc3ccccc32)n1	-2.0	nt	nt	nt	nt	nt
CCC(C)N(CC(=O)Nc1cccc(C)c1C)C(=O)CCl (stereo not drawn)	-1.4	nt	-21.5	35.7	43.2*	-0.1
O=C(CSc1nc2c(c(=O)n1-c1cccc(C(F)(F)F)c1)SCC2)Nc1nccs1	4.0	nt	nt	nt	nt	nt
COc1cccc(-c2sc3ccc(OC)cc3c2-c2ccc(OCCN3CCCC3)cc2)c1	28.6	nt	-22.7	nt	nt	40.1*
Cc1cc(-c2nnc(NC(=O)CS(=O)(=O)c3ccc(Cl)cc3)o2)nn1C	-12.0	nt	nt	nt	nt	nt
S=c1nc[nH]c2nc[nH]c12	5.5	-0.3	9.5	76.4*	-1.7	0.8
COC1(CNC(=O)c2cc3ccccc3[nH]2)CCSC1 (stereo not drawn)	0.0	nt	nt	nt	nt	nt
CN(C(=O)c1ccc2c(Cl)c3c(nc2c1)CCC3)c1ccccc1	-4.9	5.6	-32.1	-11.4	0.1	-0.7
O=C(N/N=C/c1ccc([N+](=O)[O-])o1)c1ccccc1NS(=O)(=O)c1cccs1	i	-14.0	-6.2	6.4	40.0*	1.1
COc1ccc(NC2=NC(=S)N(c3ccccc3C)C23CCCCC3)cc1	-9.2	9.1	-14.4	-0.6	3.5	1.0
Cc1ccccc1CSc1nccn1-c1ccccc1	49.5*	3.8	-21.7	-2.1	7.9	0.1
